In one assay the target is PRB2. The assay is described as follows: pooled miR-30 sensor sort-seq; sequence = guide strand. Particulars: shRNA.
For the sequence AGGAGATCGAGAACTTCGGGAC, the sensor-assay potency score (higher = more potent) is -1.14.
Same read-out and setting: in the case of TTGGGACTTGTTGTCTCCTTGT it was -0.258; in that of GAGGAGATCGAGAACTTCGGGA, -0.989.
The same measure, in the same setting: the same measure for TTGAGGATTGTTGCCTTCTTGT: -0.928; for TTCGGGACTTGTTGTCTCCTTG: -0.146.

The next assay has as its target PRDM11. The description is as above. As to conditions: shRNA.
With TGTTGTTGCACACTGACTGTAG, the sensor-assay potency score (higher = more potent) worked out at 0.562.
In turn, TAATTCTGCCTGGAGCTCCCGA returned a sensor-assay potency score (higher = more potent) of -0.672.
Same read-out and setting: the same measure for TTGTTGTTGCACACTGACTGTA: -0.0431.
Still for that read-out and setting: the same measure for TTGCACACTGACTGTAGGCGTC: -0.555.
Still for that read-out and setting: in the case of TATATTCTGCACACCATGGGTC it was 0.141; in that of TAAGCATGTCTAATTCTGCCTG, -0.386; in that of TCATCCAAACCAACTTACCTGC, -0.593.
TTTCTTCTTCTTAGCTTGGGGG had a sensor-assay potency score (higher = more potent) of -0.807.
The same measure, in the same setting: in the case of TCCGACAATAATCTCATCCAAA it was -1.56; in that of TTTTCTTCTTCTTAGCTTGGGG, -0.102; in that of TTCTGGGTTATCCAGAACCTGC, -1.79.
TTCTTCTTCTTAGCTTGGGGGT registered a sensor-assay potency score (higher = more potent) of -0.763.

These data come from the OligoGym collection.
Note: reference of the scale not given here.
